Data from PubChem BioAssay.
Several values for one entry are separate records, joined by “and”; a condition that tells them apart may be missing. Identical values can stand only once. A number with no mark means an inactive call. Activity calls are given as the source filed them.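 The calls were made as follows, unless noted: active = z-score of at least 1.8 in each of two replicates, scored against plate mean and spread of sample wells; inactive = the rest.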

Biological target: Mitogen-activated protein kinase 7 (Homo sapiens) (UniProt Q13164)
Test: Gal4-ERK5 driven luciferase induction – cell-based, HTS, primary screen (AID 1508626;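 active = luciferase signal above three times the same-plate solvent-only control wells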;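 also: luciferase driven by Gal4-ERK5 fusion binding five Gal4 sites before minimal TATA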)
Details: HeLa Gal4-ERK5 transactivation, 18 h, at 5 µM, hits give high values

Chain of Mitogen-activated protein kinase 7 (Homo sapiens) (Q13164 whole entry, looked up, the tested form may be a part): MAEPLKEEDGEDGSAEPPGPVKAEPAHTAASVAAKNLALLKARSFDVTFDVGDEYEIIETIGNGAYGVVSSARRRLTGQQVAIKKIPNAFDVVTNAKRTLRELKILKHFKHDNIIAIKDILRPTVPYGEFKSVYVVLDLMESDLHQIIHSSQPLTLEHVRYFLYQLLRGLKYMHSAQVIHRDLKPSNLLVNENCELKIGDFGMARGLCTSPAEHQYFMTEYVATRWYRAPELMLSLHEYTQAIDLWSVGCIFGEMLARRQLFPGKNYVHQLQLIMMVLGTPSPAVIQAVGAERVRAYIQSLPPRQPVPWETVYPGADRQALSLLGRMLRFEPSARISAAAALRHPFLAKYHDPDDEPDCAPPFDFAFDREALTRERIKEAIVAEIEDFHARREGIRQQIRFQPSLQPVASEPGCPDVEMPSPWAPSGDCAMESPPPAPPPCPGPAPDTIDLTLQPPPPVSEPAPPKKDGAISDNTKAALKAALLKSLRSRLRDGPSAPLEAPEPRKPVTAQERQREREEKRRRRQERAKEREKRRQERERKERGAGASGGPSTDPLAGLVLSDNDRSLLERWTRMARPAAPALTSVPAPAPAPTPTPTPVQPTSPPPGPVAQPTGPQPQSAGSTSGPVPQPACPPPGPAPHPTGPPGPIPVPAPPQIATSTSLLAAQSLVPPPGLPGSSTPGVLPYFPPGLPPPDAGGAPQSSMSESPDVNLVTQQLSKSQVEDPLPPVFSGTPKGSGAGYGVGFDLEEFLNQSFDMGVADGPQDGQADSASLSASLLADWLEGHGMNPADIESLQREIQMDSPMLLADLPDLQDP

With `Cc1c(Cl)cccc1Nc1ccccc1C(=O)O` as the compound, how does the luciferase signal read?
Its luciferase signal is 52 AU.

With `NCCS` as the compound, how does the luciferase signal read?
Its luciferase signal is 76 AU.

For `Cc1cc(C(C)(C)C)cc(C)c1CC1=NCCN1`, which luciferase signal is on record?
The luciferase signal was 44 AU.

With `CN1CCN(CC(=O)N2c3ccccc3C(=O)Nc3cccnc32)CC1` as the compound, how does the luciferase signal read?
Its luciferase signal is 188 AU.

With `CC(CN(C)C)CN1c2ccccc2CCc2ccccc21` (stereo not given) as the compound, how does the luciferase signal read?
Its luciferase signal is 64 AU.

For `COC(=O)Nc1nc2ccc(Sc3ccccc3)cc2[nH]1`, which luciferase signal is on record?
Its luciferase signal is 36 AU.

With `CC(C)NC[C@@H](O)COc1cccc2ccccc12` as the compound, how does the luciferase signal read?
The luciferase signal was 52 AU.

With `CCOC(=O)C1=C[C@]2(CC)CCCN3CCc4c(n1c1ccccc41)[C@@H]32` as the compound, how does the luciferase signal read?
The luciferase signal was 52 AU.

For `CC1(C)NC(=O)N(c2ccc([N+](=O)[O-])c(C(F)(F)F)c2)C1=O`, which luciferase signal is on record?
The luciferase signal was 100 AU.

With `CN1CCC(OC(c2ccccc2)c2ccccc2)CC1` as the compound, how does the luciferase signal read?
Its luciferase signal is 32 AU.

For `CN(C)CCCN1c2ccccc2Sc2ccccc21`, which luciferase signal is on record?
The luciferase signal was 44 AU.

Which luciferase signal does the source give for `CC(=O)Oc1ccccc1C(=O)O` here?
Its luciferase signal is 92 AU.

With `CCCCC1C(=O)N(c2ccccc2)N(c2ccccc2)C1=O` as the compound, how does the luciferase signal read?
The luciferase signal was 156 AU (active).

With `NC[C@H](O)c1ccc(O)c(O)c1` as the compound, how does the luciferase signal read?
Its luciferase signal is 60 AU.

For `Clc1ccc2c(c1)CCc1cccnc1C2=C1CCNCC1`, which luciferase signal is on record?
The luciferase signal was 32 AU and 40 AU.

For `Nc1ccc(S(=O)(=O)Nc2ccnn2-c2ccccc2)cc1`, which luciferase signal is on record?
The luciferase signal was 96 AU.

With `CC1(C)O[C@@H]2C[C@H]3[C@@H]4C[C@H](F)C5=CC(=O)CC[C@]5(C)[C@H]4[C@@H](O)C[C@]3(C)[C@]2(C(=O)CO)O1` as the compound, how does the luciferase signal read?
Its luciferase signal is 228 AU.

Which luciferase signal does the source give for `Cc1onc(-c2ccccc2)c1C(=O)N[C@@H]1C(=O)N2[C@@H]1SC(C)(C)[C@@H]2C(=O)O` here?
The luciferase signal was 64 AU.

With `CN1CCCN=C1COC(=O)C(O)(c1ccccc1)C1CCCCC1` (stereo not given) as the compound, how does the luciferase signal read?
Its luciferase signal is 80 AU.

For `O=C1CCc2cc(OCCCCc3nnnn3C3CCCCC3)ccc2N1`, which luciferase signal is on record?
Its luciferase signal is 96 AU.

Which luciferase signal does the source give for `CC(=O)OC(C)C[N+](C)(C)C` (stereo not given) here?
The luciferase signal was 104 AU.

With `C[C@](N)(Cc1ccc(O)c(O)c1)C(=O)O` as the compound, how does the luciferase signal read?
Its luciferase signal is 68 AU.

Which luciferase signal does the source give for `C[C@@](Cc1ccc(O)c(O)c1)(NN)C(=O)O` here?
The luciferase signal was 56 AU.

Which luciferase signal does the source give for `Clc1ccc(C(c2ccccc2Cl)C(Cl)Cl)cc1` (stereo not given) here?
Its luciferase signal is 56 AU.

Which luciferase signal does the source give for `CC(=O)OCC1=C(C(=O)O)N2C(=O)[C@@H](NC(=O)Cc3cccs3)[C@H]2SC1` here?
Its luciferase signal is 52 AU.

For `C[N+]1(C)[C@@H]2CC(OC(=O)[C@H](CO)c3ccccc3)C[C@H]1[C@@H]1O[C@@H]12` (stereo not given in full), which luciferase signal is on record?
The luciferase signal was 32 AU.

For `Cn1cnc2c1c(=O)[nH]c(=O)n2C`, which luciferase signal is on record?
Its luciferase signal is 60 AU.

For `NCCS(=O)(=O)O`, which luciferase signal is on record?
Its luciferase signal is 80 AU.

With `CCN(CC)Cc1cc(Nc2ccnc3cc(Cl)ccc23)ccc1O` as the compound, how does the luciferase signal read?
Its luciferase signal is 60 AU.

Which luciferase signal does the source give for `COc1ccc2c(c1)c(CC(=O)OCC(=O)O)c(C)n2C(=O)c1ccc(Cl)cc1` here?
The luciferase signal was 52 AU.

For `CC/C(=C(/CC)c1ccc(O)cc1)c1ccc(O)cc1`, which luciferase signal is on record?
The luciferase signal was 56 AU.

For `c1ccc(CN(CC2=NCCN2)c2ccccc2)cc1`, which luciferase signal is on record?
The luciferase signal was 112 AU.

Which luciferase signal does the source give for `O=C(O)c1cccnc1Nc1cccc(C(F)(F)F)c1` here?
The luciferase signal was 60 AU.

Which luciferase signal does the source give for `CC(=O)O[C@]1(C(C)=O)CC[C@H]2[C@@H]3C=C(Cl)C4=CC(=O)[C@@H]5C[C@@H]5[C@]4(C)[C@H]3CC[C@@]21C` here?
Its luciferase signal is 52 AU.

With `C[C@H](N)[C@H](O)c1cccc(O)c1` as the compound, how does the luciferase signal read?
Its luciferase signal is 40 AU.

With `CN1CCN(C(c2ccccc2)c2ccccc2)CC1` as the compound, how does the luciferase signal read?
Its luciferase signal is 124 AU.

For `CC1=C(C(=O)O)N2C(=O)[C@@H](NC(=O)[C@H](N)C3=CCC=CC3)[C@H]2SC1`, which luciferase signal is on record?
Its luciferase signal is 48 AU.

For `Oc1c(Cl)cc(Cl)c(Cl)c1Cc1c(O)c(Cl)cc(Cl)c1Cl`, which luciferase signal is on record?
Its luciferase signal is 28 AU.

For `C=C[C@@]1(C)CC(=O)[C@]2(O)[C@@]3(C)[C@@H](O)CCC(C)(C)[C@@H]3[C@H](O)[C@H](OC(C)=O)[C@@]2(C)O1`, which luciferase signal is on record?
The luciferase signal was 44 AU.

System: not listed separately
Test: galactose survival enhancers in mitochondrial complex I cybrids – cell-based, galactose medium, ATP luminescence, primary screen (AID 1645843);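 also: positive z means more ATP and so rescue of galactose-driven cybrid death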
Details: complex I mutant cybrid cells, 72 h, hits give high values

For `Cc1c(Cl)cccc1Nc1ccccc1C(=O)O`, which z-score is on record?
The z-score was 1.29.

With `NCCS` as the compound, how does the z-score read?
Its z-score is 0.24.

For `Cc1cc(C(C)(C)C)cc(C)c1CC1=NCCN1`, which z-score is on record?
The z-score was -0.37 and 0.085.

Which z-score does the source give for `CN1CCN(CC(=O)N2c3ccccc3C(=O)Nc3cccnc32)CC1` here?
The z-score was 1.01 and 0.81.

Which z-score does the source give for `CC(CN(C)C)CN1c2ccccc2CCc2ccccc21` (stereo not given) here?
Its z-score is -1.16.

For `COC(=O)Nc1nc2ccc(Sc3ccccc3)cc2[nH]1`, which z-score is on record?
Its z-score is -1.72.

With `CC(C)NC[C@@H](O)COc1cccc2ccccc12` as the compound, how does the z-score read?
The z-score was 0.54.

For `CCOC(=O)C1=C[C@]2(CC)CCCN3CCc4c(n1c1ccccc41)[C@@H]32`, which z-score is on record?
The z-score was 0.33 and -0.95 and -0.445.

For `CC1(C)NC(=O)N(c2ccc([N+](=O)[O-])c(C(F)(F)F)c2)C1=O`, which z-score is on record?
Its z-score is -0.59 and -0.55.

Which z-score does the source give for `CN(C)CCCN1c2ccccc2Sc2ccccc21` here?
The z-score was -0.99.

Which z-score does the source give for `CC(=O)Oc1ccccc1C(=O)O` here?
The z-score was 0.51 and 0.115.

Which z-score does the source give for `CCCCC1C(=O)N(c2ccccc2)N(c2ccccc2)C1=O` here?
The z-score was 0.865 and 0.7.

For `NC[C@H](O)c1ccc(O)c(O)c1`, which z-score is on record?
Its z-score is -1.45 and -1.61 and -1.02.

For `Clc1ccc2c(c1)CCc1cccnc1C2=C1CCNCC1`, which z-score is on record?
Its z-score is -1.23 and -1.54.

With `Nc1ccc(S(=O)(=O)Nc2ccnn2-c2ccccc2)cc1` as the compound, how does the z-score read?
Its z-score is 0.735.

For `Cc1onc(-c2ccccc2)c1C(=O)N[C@@H]1C(=O)N2[C@@H]1SC(C)(C)[C@@H]2C(=O)O`, which z-score is on record?
The z-score was 0.945.

With `O=C1CCc2cc(OCCCCc3nnnn3C3CCCCC3)ccc2N1` as the compound, how does the z-score read?
The z-score was -1.27 and -0.71.

With `CC(=O)OC(C)C[N+](C)(C)C` (stereo not given) as the compound, how does the z-score read?
The z-score was 0.455.

With `C[C@](N)(Cc1ccc(O)c(O)c1)C(=O)O` as the compound, how does the z-score read?
Its z-score is -1.24 and -0.53 and -0.665.

With `C[C@@](Cc1ccc(O)c(O)c1)(NN)C(=O)O` as the compound, how does the z-score read?
The z-score was 1.23 and -0.53.

For `Clc1ccc(C(c2ccccc2Cl)C(Cl)Cl)cc1` (stereo not given), which z-score is on record?
The z-score was -1.24.

Which z-score does the source give for `CC(=O)OCC1=C(C(=O)O)N2C(=O)[C@@H](NC(=O)Cc3cccs3)[C@H]2SC1` here?
Its z-score is 0.015.

Which z-score does the source give for `Cn1cnc2c1c(=O)[nH]c(=O)n2C` here?
The z-score was 0.475.

For `NCCS(=O)(=O)O`, which z-score is on record?
Its z-score is 0.675.

For `COc1ccc2c(c1)c(CC(=O)OCC(=O)O)c(C)n2C(=O)c1ccc(Cl)cc1`, which z-score is on record?
The z-score was 0.565.

Which z-score does the source give for `CC/C(=C(/CC)c1ccc(O)cc1)c1ccc(O)cc1` here?
The z-score was -0.645.

With `c1ccc(CN(CC2=NCCN2)c2ccccc2)cc1` as the compound, how does the z-score read?
The z-score was -0.39 and 0.065.

With `O=C(O)c1cccnc1Nc1cccc(C(F)(F)F)c1` as the compound, how does the z-score read?
Its z-score is -0.15 and 0.22.

Which z-score does the source give for `CC(=O)O[C@]1(C(C)=O)CC[C@H]2[C@@H]3C=C(Cl)C4=CC(=O)[C@@H]5C[C@@H]5[C@]4(C)[C@H]3CC[C@@]21C` here?
The z-score was 1.89 and 0.36.

For `Oc1c(Cl)cc(Cl)c(Cl)c1Cc1c(O)c(Cl)cc(Cl)c1Cl`, which z-score is on record?
The z-score was -1.5.

Which z-score does the source give for `C=C[C@@]1(C)CC(=O)[C@]2(O)[C@@]3(C)[C@@H](O)CCC(C)(C)[C@@H]3[C@H](O)[C@H](OC(C)=O)[C@@]2(C)O1` here?
The z-score was -0.315.
